The supplement of paper PMC5940239

Each compound was assayed on Madurella mycetomatis MM55 (assay: percent growth relative to solvent control; higher = less inhibition, active = 20 or less). Details: 100 µM; 7 days.
With `CCC(Sc1nc2ccccc2o1)C(=O)Nc1nnc(C)s1` (centres undefined) the percent growth was 40.9% (inactive).
With `COc1ccc2nccc(NC(=O)C3CCN(CCc4ccc(Cl)cc4)CC3)c2n1` the percent growth was 48.8% (inactive).
In the case of `CN1CCN(c2nccc3nc(-c4ccc(F)c(F)c4)[nH]c23)CC1`, the percent growth is reported as 52.1% (inactive).
With `O=C(NCc1ccoc1)N1CCN(Cc2ccc3c(c2)OCO3)CC1` the percent growth was 92.5% (inactive).
For `O=C(CCC1CCCCC1)Nc1cccc(-c2nnc(-c3ccco3)o2)c1`, the percent growth was 96.1% (inactive).
For `CC1CCCCN1C(=O)NCCc1coc(-c2ccc(F)cc2)n1` (centres undefined), the percent growth was 70% (inactive).
With `NC(=O)c1cc(Br)ccc1OCCOc1ccccc1` the percent growth was 92.8% (inactive).
For `CCN(CC)S(=O)(=O)c1ccc(C(=O)Nc2cc(C)nn2-c2nc(C)c(C)c(=O)[nH]2)cc1`, the percent growth was 63% (inactive).
For `O=C(N[C@H](Cc1ccccc1)C(=O)Nc1ccccc1N1CCOCC1)c1cccs1`, the percent growth was 36.5% (inactive).
`CC(C)(C)OC(=O)N1CCN(c2cc(-c3ccc(Oc4ccccc4)cc3)n[nH]2)CC1` was tested, and the percent growth was 112% (inactive).
`O=C(NC1CC1)c1ccc(CSCc2ccccc2Cl)o1` was tested, and the percent growth was 41.5% (inactive).
For `Cc1nn(C)cc1C(C)Nc1nncc(-c2ccc(C(F)(F)F)cc2)n1` (centres undefined), the percent growth was 61.9% (inactive).
With `COC(=O)c1c(NC(=O)c2cc3ccccc3oc2=O)sc2c1CCN(Cc1ccccc1)C2` the percent growth was 111% (inactive).
In the case of `Nc1ncc(-c2cn[nH]c2)cc1-c1nc2cc(Cl)cnc2[nH]1`, the percent growth is reported as 127% (inactive).
With `CS(=O)(=O)c1cccc(-c2cnc3[nH]cc(-c4ccc(CCC(=O)O)cc4)c3c2)c1` the percent growth was 95.9% (inactive).
In the case of `CN(C(=O)c1cc2c(-c3cncnc3)cccc2[nH]1)c1ccccc1`, the percent growth is reported as 51.3% (inactive).
`CC(C)C(NC(=O)Cc1cccc2ccccc12)C(=O)Nc1cccc(C#N)c1` (centres undefined) was tested, and the percent growth was 121% (inactive).
`COC(=O)c1c(NC(=O)c2c(F)c(F)c(F)c(F)c2F)sc2c1CCCCC2` was tested, and the percent growth was 85.5% (inactive).
`COc1cc(NC(=O)Cc2nn(C)c(=O)c3ccccc23)ccc1Cl` was tested, and the percent growth was 116% (inactive).
`Cc1cc(C)n2nc(C(=O)Nc3cc(C(F)(F)F)ccc3N3CCOCC3)nc2n1` was tested, and the percent growth was 162% (inactive).
In the case of `CC(C)n1ncc2c(C(=O)NCC(c3cccs3)N3CCOCC3)cc(-c3ccccc3)nc21` (centres undefined), the percent growth is reported as 76% (inactive).
For `Cc1cnc(CCNC(=O)c2cc(-c3ccc(Cl)cc3)cs2)[nH]1`, the percent growth was 94.3% (inactive).
For `Cc1cc2ccccc2n1CC(=O)N1CC(C(=O)N2CCCCC2)Oc2ccccc21` (centres undefined), the percent growth was 82.1% (inactive).
With `COc1cc(C2=NCCN2)ccc1-c1cn(-c2cccc(C3=NCCN3)c2)nn1` the percent growth was 61% (inactive).
`C[C@H]1COc2c(N3CCN(C)CC3)c(F)cc3c(=O)c(C(=O)O)cn1c23` was tested, and the percent growth was 89.5% (inactive).
In the case of `COc1nc2ccc(Br)cc2cc1[C@@H](c1ccccc1)[C@@](O)(CCN(C)C)c1cccc2ccccc12`, the percent growth is reported as 100% (inactive).
For `CC(=O)N1CCN(c2ccc(Oc3ccc(Cl)cc3O)cc2)CC1`, the percent growth was 102% (inactive).
`Nc1ccc2ncnc(Nc3ccc(OCc4cccc(F)c4)c(Cl)c3)c2c1` was tested, and the percent growth was 92.1% (inactive).
With `CCN(CC)CCCN1CCN(C(=O)c2cccc(-c3noc(C(F)(F)F)n3)c2)CC1` the percent growth was 118% (inactive).
With `CCOc1ccccc1NC(C)C(=O)Nc1cc(C(F)(F)F)ccc1N1CCOCC1` (centres undefined) the percent growth was 76.7% (inactive).
For `CC(C)(CN)c1nc(-c2ccc(Cl)c(O)c2)c(-c2ccnc(N)n2)[nH]1`, the percent growth was 88.2% (inactive).
For `CC(C)C(Oc1cccc2ccccc12)C(=O)O` (centres undefined), the percent growth was 118% (inactive).
In the case of `CCOc1ccc(OCC(=O)Nc2cc(C)cc(C)c2)cc1`, the percent growth is reported as 89.4% (inactive).
For `CC(C)N=c1cc2n(-c3ccc(Cl)cc3)c3ccccc3nc-2cc1Nc1ccc(Cl)cc1`, the percent growth was 105% (inactive).
With `CCn1ncc2c(NC3CCOCC3)c(CNC(=O)c3ccnn3C)c(C)nc21` the percent growth was 142% (inactive).
For `O=C1Nc2ccc(Br)cc2C12NCCc1c2[nH]c2ccccc12` (centres undefined), the percent growth was 63.6% (inactive).
`COc1ccc(Cl)cc1NC(=O)CN(C)C(=O)c1cnn(-c2ccccc2)n1` was tested, and the percent growth was 30.8% (inactive).
With `O=C(NCCc1c[nH]c2ccccc12)c1cc2ccccc2oc1=O` the percent growth was 109% (inactive).
For `Cc1ccc(C(=O)Nc2ccc(S(=O)(=O)O)c3cc(S(=O)(=O)O)cc(S(=O)(=O)O)c23)cc1NC(=O)c1cccc(NC(=O)Nc2cccc(C(=O)Nc3cc(C(=O)Nc4ccc(S(=O)(=O)O)c5cc(S(=O)(=O)O)cc(S(=O)(=O)O)c45)ccc3C)c2)c1`, the percent growth was 141% (inactive).
